# This is part of a sample that, as a whole, favours compounds with a hit. Of some 83,000 tested, about 20% had one in any assay.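 Assay: single dose, 48 h. Readout: percent growth (0 = no net growth; negative = cell death). Active: <10.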 A number with no mark means an inactive call. The source made the active and inactive calls.
# How the values were obtained:
# Assay in all cases: NCI-60 one-dose screen, 48 h (100 = growth as untreated, 0 = no growth, -100 = all killed)
# Details in all cases: 10 µM unless noted
# [1] = test system: HCT-15 colon
# [2] = test system: HT29 colon
# [3] = test system: SNB-75 CNS
# [4] = test system: SNB-19 CNS
# [5] = test system: U251 CNS
# [6] = test system: PC-3 prostate
# [7] = test system: SK-MEL-5 melanoma
# [8] = test system: UACC-62 melanoma
# [9] = test system: LOX IMVI melanoma
# [10] = test system: SK-MEL-28 melanoma
SMILES,growth [1],growth [2],growth [3],growth [4],growth [5],growth [6],growth [7],growth [8],growth [9],growth [10]
CC(=O)OC(C(=O)c1ccccc1)c1ccccc1 (stereo not given),105%,80.4%,84.6%,103%,106%,89%,102%,100%,107%,107%
COc1ncc(-c2ccc3nccc(-c4ccnnc4)c3c2)cc1NS(=O)(=O)c1ccc(F)cc1F,-15% (active),-10.4% (active),-29.8% (active),-42.8% (active),-62.3% (active),-0.788% (active),-95.8% (active),-67.4% (active),-42.8% (active),-17.4% (active)
CC(=O)CC1CCCC1c1ccc2ccccc2c1 (stereo not given),103%,95.8%,93.8%,104%,94.4%,91.9%,101%,99.6%,97.8%,103%
CC1(COc2ccc3c(c2)ncn3-c2ccc3cccc(N4CCC(N)CC4)c3n2)COC1,10.5%,0% (active),14.4%,7.04% (active),-36.4% (active),30.2%,-13.8% (active),99.3%,-57.2% (active),15.2%
CC(C)[C@@H]1CC[C@]2(CO2)[C@@H]2C(=O)OCC(C(=O)O)=C[C@H]21,0.806% (active),-1.49% (active),20.7%,1.78% (active),1.81% (active),22.5%,-42.8% (active),-67.1% (active),-31.2% (active),-73.4% (active)
CCN(CC)Cc1cc(Nc2cc(C(F)(F)F)c(C#N)c3nc4ccccc4n23)ccc1O,6.22% (active),5.33% (active),13.5%,18.5%,8.94% (active),6.16% (active),-36.4% (active),9.53% (active),12.2%,29.6%
Cc1cc2c(-c3nc4ccccn4c3NC3CCCCC3)c(O)c(O)cc2c(O)c1-c1c(C)cc2c(-c3nc4ccccn4c3NC3CCCCC3)c(O)c(O)cc2c1O,19.9%,25.7%,28%,25.3%,19.8%,18.4%,23.9%,-1.66% (active),27.4%,38.9%
COCCN1CCN(Cc2ccc(-c3n[nH]c4c3C(=O)c3c(NC(=O)NN5CCOCC5)cccc3-4)cc2)CC1,-13.6% (active),-22.3% (active),-37.6% (active),2.99% (active),1.69% (active),3.15% (active),-23.8% (active),-44.9% (active),-77.2% (active),-39.7% (active)
CO[C@H]1C[C@@H]2CC[C@@H](C)[C@@](O)(O2)C(=O)C(=O)N2CCCC[C@H]2C(=O)O[C@H]([C@H](C)C[C@@H]2CC[C@@H](OC(=O)C(C)(CO)CO)[C@H](OC)C2)CC(=O)[C@H](C)/C=C(\C)[C@@H](O)[C@@H](OC)C(=O)[C@H](C)C[C@H](C)\C=C/C=C/C=C/1C,27.3%,4.55% (active),-0.0597% (active),30.6%,19.4%,18.1%,12.9%,31.5%,22.5%,34.2%
CN(C[C@@H]1COCCO1)S(=O)(=O)Nc1ccc2ccc3ncc(-c4cnn(C)c4)cc3c(=O)c2c1,26%,51.3%,13.6%,80.7%,37.4%,45.6%,36%,36.2%,30.1%,59.7%
COc1cc(-c2cc(-c3ccc(Nc4ccnc5cc(Cl)ccc45)cc3)nc(N3CCOCC3)n2)cc(OC)c1OC,-29.8% (active),-21.8% (active),-25.3% (active),28.8%,-57.1% (active),-5.02% (active),28%,70.1%,4.79% (active),7.13% (active)
CC/C=C\C[C@H]1C/C=C2/C(=O)C=C[C@@H]2C/C=C\CCCC(=O)O1,-33.8% (active),-29.2% (active),47%,12.6%,-80.9% (active),-42.6% (active),-88.4% (active),-57.6% (active),-76.1% (active),-28.6% (active)
CCc1cnn2c(NCc3ccc[n+]([O-])c3)cc(N3CCCC[C@H]3CCO)nc12,0.896% (active),-29.3% (active),-74.4% (active),6.92% (active),-8.91% (active),-20.5% (active),-40.2% (active),-70.7% (active),5% (active),-34.3% (active)
C[C@@H]1COC(Nc2ccc3ncnc(Nc4ccc(OCc5nccs5)c(Cl)c4)c3c2)=N1,29.2%,14.8%,27.9%,67.8%,42.3%,8.43% (active),-39% (active),23.5%,17.8%,29.8%
O=C(NOCCO)c1cc(CN2OCCCC2=O)c(F)c(F)c1Nc1ccc(I)cc1F,50.6%,8.15% (active),71.5%,51.8%,40.6%,99.3%,45.7%,4% (active),19.4%,3.09% (active)
COc1cc2ncnc(Nc3ccc(O)cc3)c2cc1OC,95.8%,68.2%,64%,77.7%,83.6%,91%,98.2%,76.7%,92.2%,97%
CC1CCC(n2cnc3c(Cl)ncnc32)O1 (stereo not given),103%,110%,91.9%,82.3%,102%,89.6%,91%,104%,87.1%,109%
COC(=O)N[C@@H](C)CNc1nccc(-c2cn(C(C)C)nc2-c2cc(Cl)cc(NS(C)(=O)=O)c2F)n1,53.6%,7.99% (active),51.8%,108%,87.2%,90.7%,51.4%,-11% (active),37.5%,-0.756% (active)
CC(C)=CCc1cc2c(cc1O)C1=C(C(=O)C3=C(C1=O)S(=O)(=O)CCN3)C(C=C(C)C)O2 (stereo not given),-11.5% (active),-30.5% (active),-81.1% (active),-91.1% (active),-81.3% (active),10.2%,-99.5% (active),-32.3% (active),-65.8% (active),-75.9% (active)
C=C1C(=O)O[C@H]2[C@H]1CC/C(CNC(=O)c1cc3cc(OC)ccc3[nH]1)=C\CC[C@@]1(C)O[C@@H]21,-78.4% (active),-70.9% (active),51.4%,44%,14.5%,-52.5% (active),-39.2% (active),-66.1% (active),-93.5% (active),-59.3% (active)
O=C(Cc1ccc(/C=C/C(=O)c2ncc[nH]2)cc1)Nc1ccc(Br)cc1,-5.46% (active),-21% (active),40.5%,8.45% (active),-63.5% (active),17%,54.8%,31%,-65% (active),73.4%
COc1ccc(S(=O)(=O)N(C(C)=O)c2ccccc2/C=C/c2cc[n+]([O-])cc2)cc1,17.9%,1.49% (active),4.75% (active),25.4%,9.19% (active),17.9%,7.61% (active),37.1%,18%,45.4%
CC(C)(C)OC(=O)N1CCC(O)[C@@H](O[Si](c2ccccc2)(c2ccccc2)C(C)(C)C)[C@H]1/C=C/c1ccccc1 (stereo not given in full),41.1%,37.9%,46.8%,58.5%,44.4%,14%,30.2%,57.1%,61.4%,65.1%
CCOc1cc2ncc(C#N)c(Nc3ccc(F)c(Cl)c3)c2cc1NC(=O)/C=C/CN(C)C,-31.1% (active),-35.3% (active),-98.5% (active),-26.6% (active),-70.9% (active),-1.37% (active),-94.5% (active),-46.7% (active),-72.3% (active),-75.4% (active)
